Screens from PubChem BioAssay.
Luciferase inh = blocks purified firefly luciferase enzyme activity; Potency, µM (titrated, usually from 115 µM), hits mostly inhibitors; purified P. pyralis luciferase, luminescence, biochemical; hit rate 2.5% among 76,000; P08659; AID 1347043; also: nearly all actives have a fitted effect of over 65% in size
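Purified 10nM P. pyralis luciferase with 10uM D-luciferin and 10uM ATP in 50mM Tris acetate pH 7.5, 10mM Mg acetate, 0.01% Tween-20, 0.05% BSA. qHTS titration; luminescence read by CCD imager.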
GPT2 inhibitor = inhibitors of human GPT2 alanine aminotransferase | Recombinant GPT2, coupled pyruvate oxidase/HRP Amplex Red fluorescence | Potency, µM (doses to about 57.7 µM), actives largely listed as inhibitors | AID 1671188 | hit rate 0.25% among 100,000 | Q8TD30; also: nearly all actives have a fitted effect of over 60% in size
Target sequence (Q8TD30 whole entry, looked up): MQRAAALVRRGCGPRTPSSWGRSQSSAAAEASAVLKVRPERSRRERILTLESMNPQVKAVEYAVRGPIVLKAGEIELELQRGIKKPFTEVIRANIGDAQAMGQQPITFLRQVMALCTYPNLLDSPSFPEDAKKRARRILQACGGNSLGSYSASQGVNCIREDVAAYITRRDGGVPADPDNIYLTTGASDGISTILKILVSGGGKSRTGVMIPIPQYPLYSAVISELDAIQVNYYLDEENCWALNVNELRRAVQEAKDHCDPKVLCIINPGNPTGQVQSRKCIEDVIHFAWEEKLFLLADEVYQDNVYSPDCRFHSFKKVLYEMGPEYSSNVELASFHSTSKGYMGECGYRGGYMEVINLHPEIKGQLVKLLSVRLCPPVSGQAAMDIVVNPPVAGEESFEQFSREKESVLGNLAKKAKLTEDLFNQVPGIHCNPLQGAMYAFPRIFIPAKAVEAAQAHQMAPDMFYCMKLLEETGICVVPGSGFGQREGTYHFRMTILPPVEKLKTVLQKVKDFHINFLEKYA
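GPT2 10ng/uL, a-KG 250uM, L-Ala 2mM, HEPES pH7.5 + 0.0001% Tween; 30 min RT. Then Amplex mix (PO/HRP/ThPP), 30 min RT dark, fluorescence. AOA 50uM used as positive control.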
3T3 cytotox = kills NIH 3T3 cells. Potency, µM (series often up to 96.7 µM), usual class: inhibitors. NIH 3T3 viability, CellTiter-Glo ATP luminescence, 48-72 h. hit rate 4.3% among 94,000; also: nearly all actives have a fitted effect of over 55% in size
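Cytotoxicity was measured by CellTiter-Glo ATP luminescence after 48 or 72 h compound exposure at 37 °C. Mouse NIH 3T3 fibroblasts were seeded at 400 cells/well and dosed by 23 nL pin transfer.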
HEK293 tox = HEK 293 cell cytotoxicity; hit rate 6.6% among 94,000; Potency, µM (series often up to 115 µM), usual class: inhibitors; HEK 293 viability, ATP luminescence (CellTiter-Glo), 48-72 h; also: nearly all actives have a fitted effect of over 60% in size
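qHTS cytotoxicity; HEK 293, 250 cells/well; compound pinned; 48 or 72 hr, 37 degree Celsius, 5% CO2, 95% humidity; CellTiter-Glo, 10 min RT; luminescence (ATP).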
hNpr1 antagonist = human Npr1 receptor antagonism | HEK293 hNpr1 GloSensor cGMP, ANP-stimulated luminescence | Potency, µM (top dose mostly 46.3 µM), hits mostly inhibitors | hit rate 1.6% among 76,000 | AID 1347048; calls by dose curve; also: nearly all actives have a fitted effect of over 60% in size
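Compound pre-incubated 30 min at room temperature on GloSensor-loaded HEK293 cells stably carrying hNpr1 and the pGS-40F cGMP biosensor. Stimulation uses hNppA at 0.1 nM final; luminescence is taken at baseline and 20 min post-agonist.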
Numbers stand for hits; – = inactive; ? = inconclusive; · = no result shown. Most compounds without a hit are left out; they make up all but 10% or so of the library. Unless noted, calls follow the shape of the dose curve; as a rule, active = well fitted curve in the direction sought with a large enough effect; inconclusive = small, poorly fitted or top-dose-only effect, or another doubt; inactive = no such curve, though single readings can be large; an effect the other way counts as inactive or inconclusive.

SMILES	Luciferase inh	GPT2 inhibitor	3T3 cytotox	HEK293 tox	hNpr1 antagonist
O=C(NCc1cccs1)c1ccc2oc(-c3ccncc3)nc2c1	·	–	?	?	·
N#Cc1ccccc1CN1CC[C@H]2C(=O)NCCCCCCN(Cc3ccncc3)[C@@H]2C1	–	?	–	?	–
COc1ccc(-c2nnc3n2CCN(C(=O)Cc2ccc(F)cc2)C3)cc1	–	–	–	–	–
COc1ccc(CN2CCC3(CC2)OC(=O)N(Cc2ccccc2C#N)C3(C)c2ccccc2)cc1O (stereo not drawn)	–	–	?	44.7µM	–
COc1ccccc1C(=O)N1CCC(Cc2nc(-c3ccccc3)no2)CC1	–	–	?	?	?
COc1ccc(-c2cc3c(=O)n(CCNC(=O)Cc4ccsc4)ccn3n2)cc1	11µM	?	?	?	–
O=C(NCCc1ccccc1)c1nc2cccnc2n(CCc2ccccc2)c1=O	·	–	–	?	·
COc1ccc(Nc2ccnc(N3CCCC(C(=O)NCc4cccc(F)c4)C3)n2)cc1 (stereo not drawn)	·	–	15.8µM	12.6µM	·
O=C(Nc1cccc(-c2ccc(N3CCOCC3)nn2)c1)Nc1ccc(F)cc1F	2µM	–	?	?	–
CN(C)C[C@@H]1CN(Cc2ccccc2)C[C@H]1NC(=O)c1nn(C)c2ccccc12	·	–	?	39.8µM	·
O=C(O)c1ccnc(-c2ccnc(NCc3noc(C4CCCC4)n3)n2)c1	–	–	–	–	–
CC(=O)Nc1cccc(-c2cc(-c3ccncc3)c3cncn3c2)c1	–	–	?	?	–
COc1cc(-c2nccc3c(=O)cc(N4CCOCC4)oc23)ccn1	–	–	?	–	–
COc1ccc(-c2cc(-c3cccc(C(N)=O)c3)cn3cncc23)cc1	–	–	40µM	?	–
CC(=O)N1CCC(N2C[C@H](O)C[C@H]2c2nc(-c3ccc(C(F)(F)F)cc3)no2)CC1	?	–	?	71µM	–
CNC(=O)CCn1ncc2cc(OC3CCc4cccc(-c5ccc(F)cc5)c43)ccc21 (stereo not drawn)	–	?	?	63µM	–
Cc1cc(S(=O)(=O)N2CCCN(C)c3ccccc32)ccc1Cl	·	–	?	?	·
CN(C)c1ccc2ncc(Nc3cccc(C(F)(F)F)c3)n2n1	–	–	?	?	–
CC1=C[C@@H](CNCc2ccc(F)cc2)[C@H](C(C)C)C[C@H]1Cc1nnc(C)o1	–	–	?	?	–
O=C(NCc1ccc(F)cc1)C1CCCN(Cc2cccc(-c3ccc(F)cc3F)c2)C1 (stereo not drawn)	·	–	45µM	?	·
CCN1c2cc(C(=O)Nc3ccc(C(=O)OC)cc3)ccc2C(=O)N2CCCCCC21 (stereo not drawn)	–	–	?	45µM	–
Clc1cccc(-c2cnc3n2C[C@H](CNCc2ccccc2)OC3)c1	–	–	79.4µM	?	–
Cc1nc(CN2CCN(C(C(=O)O)c3cc4ccccc4o3)CC2)cs1 (stereo not drawn)	–	–	–	–	–
CSc1ccc(-c2cccc(C(=O)NCC(=O)NCc3cccnc3)c2)cc1	·	–	?	22.4µM	·
O=C(Cc1c[nH]c2ncc(-c3cccc(Cl)c3)cc12)NCc1cccnc1	?	–	?	79µM	35µM
SMILES	Luciferase inh	GPT2 inhibitor	3T3 cytotox	HEK293 tox	hNpr1 antagonist
CC(C)CNC(=O)c1ccc2oc(-c3ccnc(Cl)c3)nc2c1	·	–	?	89.1µM	·
Cn1cc(-c2cccc(CO)c2)c2nc(COc3ccc(Cl)cc3)cn2c1=O	?	–	?	63.1µM	–
CCOCCNC(=O)[C@@H]1CCCN1c1nccc(Nc2ccccc2Cl)n1	·	–	–	?	·
Cc1cnc(C(=O)N2CC(Oc3ccc(-c4nc(-c5ccccc5)no4)cc3)C2)cn1	–	–	–	–	–
O=C(c1cccc(Cl)c1)N1CCC2(CC1)CCN(Cc1cccs1)c1ccccc1O2	–	–	?	28µM	–
COc1ccc(C)cc1-c1cn(C)c(=O)n2cc(COc3ccc(Cl)cc3)nc12	–	–	?	?	–
Cc1ccccc1CNC(=O)C1CCN(C(=O)c2ncn3c2COC(c2ccccc2)C3)CC1 (stereo not drawn)	15.8µM	–	–	–	–
CO[C@H]1C(=O)N(C2CCN(C(=O)Cc3c[nH]c4ccccc34)CC2)[C@H]1c1ccncc1	–	–	–	–	–
CC(=O)N1CCC(N2CC[C@@H](CO)N(C)c3nc(C)ccc3C2)CC1	–	–	45µM	79µM	–
CS(=O)(=O)N1CC2(CCN(CC3CCCCC3)C2)Cc2ccccc21 (stereo not drawn)	·	–	–	?	·
COc1cccc(CN2CCNC(=O)C2CC(=O)NCc2ccon2)c1OC (stereo not drawn)	–	–	–	–	–
Cn1ncc2c(N[C@@H](Cc3ccccc3)C(N)=O)nc(-c3ccncc3)nc21	–	?	?	32µM	–
CC(=O)Nc1ccccc1-c1cn(C)c(=O)n2cc(COc3ccc(Cl)cc3)nc12	–	–	100µM	?	–
COCCCNC(=O)N1CCCCC1c1nc(CCOc2cccc(C)c2)no1 (stereo not drawn)	–	?	–	?	–
Cc1ccccc1-c1[nH]nc2ncc(-c3ccnn3C)nc12	–	–	?	–	–
O=C(NC1CCN(CCn2nc3n(c2=O)CCCC3)C1)c1ccc(F)cc1 (stereo not drawn)	·	·	–	–	·
Cc1ccc(CC(=O)N2CCCN(S(C)(=O)=O)c3ccccc32)cc1	–	–	17.8µM	–	–
CC(C)C1=NOC2(CCN(C(=O)c3ccc4c(c3)OCO4)C2)C1 (stereo not drawn)	·	–	79µM	–	·
COc1ncc(-c2ccnc(-c3nnc(C)n3CCN3CCOCC3)c2)cn1	–	–	?	–	–
Cc1nc(C(=O)N2CCCC(c3[nH]ncc3Cc3ccccc3)C2)cs1 (stereo not drawn)	–	–	?	?	–
CN(C)C[C@@H]1CN(c2ncccn2)C[C@H]1NC(=O)c1cccc(Cl)c1	–	–	–	–	–
Cc1cccc(NC(=O)Nc2ccc(C)n(CC(=O)O)c2=O)c1	15.8µM	–	–	–	–
CNC(=O)c1cc(C)nc2onc(C3CCN(C(=O)COC)C3)c12 (stereo not drawn)	·	·	–	–	·
Cn1ccc(C(=O)N2CCC3(CC2)OC(=O)N(Cc2ccccc2)C3(C)c2ccccc2)n1 (stereo not drawn)	–	–	35.5µM	–	–
COc1ccc(CN2CCC(c3nn(Cc4ccccc4)c(=O)[nH]3)CC2)cc1	–	–	–	–	–
CC1CCN(c2ccc(CNC(=O)c3ccc4c(c3)C(O)CCCCCN4C)cc2)CC1 (stereo not drawn)	–	–	40µM	?	–
O=C(Nc1ccc2c(c1)CN(Cc1ccccc1F)C(=O)CO2)c1ccc(F)cc1	?	–	?	?	–
